This assay has as its system Plasmodium falciparum NF54/iGP1_RE9H ulg8 stage V gametocytes. As to the kind of experiment: gametocyte viability (luciferase signal relative to DMSO control) (% of DMSO control); higher = less gametocytocidal activity, active = 50 or less. To be noted: exposure time: 72 h. Put shortly: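 In 96-well plates holding nanolitre spots of compound (10 mM DMSO stocks), NF54/iGP1_RE9Hulg8 stage V gametocytes from day 12 were added at ~2.5% gametocytemia and 3% hematocrit in medium with 0.5% Albumax II, giving single wells at 10 µM or 1 µM. Incubation lasted 72 h at 37 °C. Each 90 µl sample then received 10 µl D-luciferin (30 mg/ml) before luminescence reading on an IVIS Lumina II, and viability was normalized to the mean of DMSO vehicle wells on the same plate.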

Each structure is given as a SMILES string. “And” between values parts separate entries of the source, which are not always exact repeats. Equal entries are not always repeated. Structures can show the parent of a compound that is named as a salt. A number with no mark means an inactive call.

In the case of `C[C@@H]1CN(CC(=O)Nc2ccc3c(c2)Cc2cccc(-c4cc(=O)cc(N5CCOCC5)o4)c2S3)C[C@H](C)O1`, the gametocyte viability reads like this: (concentration: 1 µM) 86; (concentration: 10 µM) 68.

For `CC(C)n1nc(-c2cc3cc(O)ccc3[nH]2)c2c(N)ncnc21`, the gametocyte viability was 105 (concentration: 1 µM) and 103 (concentration: 10 µM).

Turning to `COc1cc2ncnc(Nc3ccc(F)c(Cl)c3)c2cc1OCCCN1CCOCC1` [Gefitinib (Iressa)], the gametocyte viability is 95.3 (concentration: 1 µM) and 92.8 (concentration: 10 µM).

With `O=S(=O)(c1cccc2c(I)cccc12)N1CCCNCC1`, the gametocyte viability is 102 (concentration: 1 µM) and 94.1 (concentration: 10 µM).

For the compound `Oc1cc(O)cc(/C=C/c2ccc(O)c(O)c2)c1` [Piceatannol], the gametocyte viability (concentration: 1 µM) was 70.4 and the gametocyte viability (concentration: 10 µM) is 38.4 (active).

On to `O=C1NC(=O)/C(=C/c2ccc3c(c2)OC(F)(F)O3)S1`, for which the gametocyte viability runs as follows: (concentration: 1 µM) 103; (concentration: 10 µM) 106.

Consider `O=c1cc(-c2ccc(O)cc2)oc2cc(O)cc(O)c12` [Apigenin], for which the gametocyte viability (concentration: 1 µM) was 101 and the gametocyte viability (concentration: 10 µM) was 65.3.

Consider `Cc1ccc(C(=O)Nc2cccc(C(F)(F)F)c2)cc1Nc1nc(-c2cccnc2)nc2c1cnn2C`, for which the gametocyte viability (concentration: 1 µM) is 100 and the gametocyte viability (concentration: 10 µM) was 98.7.

In the case of `N#CC(=Cc1ccc2[nH]ccc2c1)C(N)=C(C#N)C#N`, the gametocyte viability reads like this: (concentration: 1 µM) 100; (concentration: 10 µM) 104.

Regarding `O=Nc1c(-c2c(O)[nH]c3ccccc23)[nH]c2ccccc12` [Indirubin-3'-monooxime], the gametocyte viability (concentration: 1 µM) was 90.1 and the gametocyte viability (concentration: 10 µM) is 86.8.

On to `COc1cc(Nc2ncc(F)c(Nc3ccc4c(n3)N(COP(=O)(O)O)C(=O)C(C)(C)O4)n2)cc(OC)c1OC`, for which the gametocyte viability was 95.1 (concentration: 1 µM) and 101 (concentration: 10 µM).

For the compound `Cc1ncc(-c2ccnc(Nc3ccc(S(C)(=O)=O)cc3)n2)n1C(C)C`, the gametocyte viability is 115 (concentration: 1 µM) and 119 (concentration: 10 µM).

For `CO[C@@H](C(=O)N1Cc2[nH]nc(NC(=O)c3ccc(N4CCN(C)CC4)cc3)c2C1)c1ccccc1`, the gametocyte viability is 89.5 (concentration: 1 µM) and 71.6 (concentration: 10 µM).

Turning to `NC(=O)c1ccc(-c2nc(-c3ccccn3)c(-c3ccc4c(c3)OCO4)[nH]2)cc1`, the gametocyte viability runs as follows: (concentration: 1 µM) 101; (concentration: 10 µM) 125.

As for `COc1cccc(-c2cc(=O)c3ccccc3o2)c1N`, the gametocyte viability by setting is: (concentration: 1 µM) 97.3 and 93.2; (concentration: 10 µM) 64.5 and 69.7.

On to `CC[C@H](CO)Nc1nc(NCc2ccccc2)c2ncn(C(C)C)c2n1` [Roscovitine], for which the gametocyte viability by setting is: (concentration: 1 µM) 107; (concentration: 10 µM) 105.

As to `Cc1cc(=O)c2c(O)c3c(O)cc(O)c4c5c(O)cc(O)c6c(O)c7c(=O)cc(C)c8c1c2c(c34)c(c65)c78` [Hypericin], the gametocyte viability by setting is: (concentration: 1 µM) 103; (concentration: 10 µM) 100.

For the compound `NC(=O)Nc1cc(-c2cccc(F)c2)sc1C(=O)N[C@H]1CCCNC1`, the gametocyte viability runs as follows: (concentration: 1 µM) 116; (concentration: 10 µM) 92.3.

Consider `COc1cc2c(Nc3ccc(NC(=O)c4ccccc4)cc3)ncnc2cc1OCCCN1CCOCC1`, for which the gametocyte viability was 92.3 (concentration: 1 µM) and 92.5 (concentration: 10 µM).

For the compound `Cc1ccc(NC(=O)c2ccc(CN3CCN(C)CC3)cc2)cc1Nc1nc(-c2cccnc2)cs1` [Masitinib (AB1010)], the gametocyte viability reads like this: (concentration: 1 µM) 104; (concentration: 10 µM) 80.3.

As to `Cc1cn(-c2cc(NC(=O)c3ccc(C)c(Nc4nccc(-c5cccnc5)n4)c3)cc(C(F)(F)F)c2)cn1` [Nilotinib (AMN-107)], the gametocyte viability runs as follows: (concentration: 1 µM) 111; (concentration: 10 µM) 107.

As to `O=C(O)c1cc(N(Cc2ccccc2O)Cc2cc(O)ccc2O)ccc1O` [Lavendustin A], the gametocyte viability was 98.5 (concentration: 1 µM) and 99.4 (concentration: 10 µM).

Regarding `Cn1cc(C2=C(c3cn(CCCSC(=N)N)c4ccccc34)C(=O)NC2=O)c2ccccc21` [Ro 31-8220 mesylate], the gametocyte viability reads like this: (concentration: 1 µM) 123; (concentration: 10 µM) 78.9.

For the compound `CC(C)(C)n1nc(-c2ccc(Cl)cc2)c2c(N)ncnc21`, the gametocyte viability is 97 (concentration: 1 µM) and 99.4 (concentration: 10 µM).

Take `c1ccc2c(-c3cnn4cc(-c5ccc(N6CCNCC6)cc5)cnc34)ccnc2c1`: the gametocyte viability was 106 (concentration: 1 µM) and 73.3 (concentration: 10 µM).

As for `COc1cc2nccc(Oc3ccc(NC(=O)Nc4ccc(F)cc4F)c(F)c3)c2cc1OC`, the gametocyte viability is 94.9 (concentration: 1 µM) and 85 (concentration: 10 µM).

Take `Cc1ccc(C(=O)Nc2ccc(CN3CCN(C)CC3)c(C(F)(F)F)c2)cc1C#Cc1cnc2cccnn12`: the gametocyte viability reads like this: (concentration: 1 µM) 111; (concentration: 10 µM) 130.

Turning to `O=c1cc(-c2cccc3c2Sc2ccccc2S3)oc(N2CCOCC2)c1`, the gametocyte viability runs as follows: (concentration: 1 µM) 110; (concentration: 10 µM) 107.

With `COc1cc(Nc2c(C#N)cnc3cc(OCCCN4CCN(C)CC4)c(OC)cc23)c(Cl)cc1Cl` [Bosutinib (SKI-606)], the gametocyte viability was 86.4 (concentration: 1 µM) and 98.1 (concentration: 10 µM).

The record behind these values is the supplement of paper PMC12297408.
